The supplement of paper PMC6555819

Experiments:
Experiment in all cases: PBM binding z-score (relative to random genomic background probes); higher = stronger binding; sequences stand for … in GC…GCGATTGACAGCGTAGAATGAAGG
[1] = tested on: RARb homodimer (NR concentration 270 nM)
Method in brief: (§1)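 For binding z-scores, the reference was random background probes on custom Agilent 4×180K protein-binding microarrays. These arrays were incubated 1 h with ligand-free nuclear receptor dimers in PBS pH 7.4, 2% milk, 0.02% Triton X-100, 1 mM DTT, 0.2 mg/mL BSA and 0.4 mg/ml salmon testes DNA. Fluorescence was scanned after antibody detection of each partner (one per run) and regression-normalized.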

[2] = tested on: RARg:RXRa (NR concentration 270 nM, RXRa partner concentration 90 nM)
Method in brief: as §1

[3] = tested on: RARg homodimer (NR concentration 270 nM)
Method in brief: as §1

[4] = tested on: RXRa DBDmut IVT, anti-RXR (DBD mutation: RXRa K156A/R161A, NR concentration 90 nM)
Method in brief: as §1

[5] = tested on: RXRa homodimer (NR concentration 180 nM)
Method in brief: as §1

[6] = tested on: THRa:RXRa (NR concentration 90 nM, RXRa partner concentration 90 nM)
Method in brief: as §1

[7] = tested on: THRa homodimer (NR concentration 90 nM)
Method in brief: as §1

[8] = tested on: VDR:RXRa (NR concentration 270 nM, RXRa partner concentration 90 nM)
Method in brief: as §1

[9] = tested on: VDR homodimer (NR concentration 270 nM)
Method in brief: as §1

Sequence	PBM binding z-score [1]	PBM binding z-score [2]	PBM binding z-score [3]	PBM binding z-score [4]	PBM binding z-score [5]	PBM binding z-score [6]	PBM binding z-score [7]	PBM binding z-score [8]	PBM binding z-score [9]
TCTCGGAGGACACGAACGTCAGAGCTTTCCAGAG	0.309	0.302	0.872	0.441	0.094	1.25	0.208	-0.0912	-0.356
AGAATGAAGTTATTAAGATCAGGGAATTGCGGTC	-0.379	-0.168	-0.0523	-0.232	0.116	-0.108	-0.315	-0.316	-0.263
ATCTCTAGGTAAGACTCAGTTCCGTGAAGAACGC	0.119	-0.049	-0.0446	0.432	-0.116	0.287	0.766	0.121	0.435
ACAGACATGTGAGTGAAGGTAACTCAGCTGGACG	-0.584	0.0591	0.117	-0.191	0.317	-0.00314	-0.488	-0.252	-0.512
TCTTGTAGATGAATAGAGGTTAAGAAAGTGCGCT	1.19	0.961	0.531	1.66	1.68	1.72	0.0374	1.94	0.264
ACAGACGGGTGATGAAGGTAACTCAGGCTATCAT	-0.00116	-0.0351	0.218	-0.512	0.0942	0.536	0.269	0.177	-0.203
AGTCAATGTTCACTAGGTAACGTAAGATTCAGCT	0.00708	0.177	0.455	0.313	0.0273	0.29	0.282	-0.0351	-0.164
AGAACGAGGGCATGCTGAGTTGATAGCAGAGTAG	0.498	1.33	1.34	2.24	0.92	1.2	-0.497	1.5	1.74
CCTAGTTGGTCAAGGTCACACGCGCTATAGGTAC	4.39	4.76	4.72	2.18	4.7	4.17	4.19	4.29	3.41
CCGCGGAGGACAGAAGGTCAGAGCTGTCCGCTTT	3.51	3.69	3.56	0.479	2.27	2.17	-0.127	0.646	0.1
GCTAGTTGGTCAGTAAAAGGTCACTCACCGGTCG	5.26	5.05	4.43	0.781	4.21	3.31	1.47	3.51	1.36
CCGACTGGGGCAAGGTTACCACAACGCACAGCCA	1.53	1.13	1.45	-0.491	1.12	1.31	0.612	0.188	-0.211
CCTTAAGGGTCACTCCAGGTTATAGCATCGGAGT	4.32	5.98	6.35	3.27	6.02	5.09	0.592	5.13	2.55
